# According to paper PMC5227109:
# Target: Sister chromatid cohesion protein 2 (UniProt Q04002)
# Test: cross-link between two proteins; cross-linking mass spectrometry
# UniProt Q04002, sequence (Q04002 whole entry): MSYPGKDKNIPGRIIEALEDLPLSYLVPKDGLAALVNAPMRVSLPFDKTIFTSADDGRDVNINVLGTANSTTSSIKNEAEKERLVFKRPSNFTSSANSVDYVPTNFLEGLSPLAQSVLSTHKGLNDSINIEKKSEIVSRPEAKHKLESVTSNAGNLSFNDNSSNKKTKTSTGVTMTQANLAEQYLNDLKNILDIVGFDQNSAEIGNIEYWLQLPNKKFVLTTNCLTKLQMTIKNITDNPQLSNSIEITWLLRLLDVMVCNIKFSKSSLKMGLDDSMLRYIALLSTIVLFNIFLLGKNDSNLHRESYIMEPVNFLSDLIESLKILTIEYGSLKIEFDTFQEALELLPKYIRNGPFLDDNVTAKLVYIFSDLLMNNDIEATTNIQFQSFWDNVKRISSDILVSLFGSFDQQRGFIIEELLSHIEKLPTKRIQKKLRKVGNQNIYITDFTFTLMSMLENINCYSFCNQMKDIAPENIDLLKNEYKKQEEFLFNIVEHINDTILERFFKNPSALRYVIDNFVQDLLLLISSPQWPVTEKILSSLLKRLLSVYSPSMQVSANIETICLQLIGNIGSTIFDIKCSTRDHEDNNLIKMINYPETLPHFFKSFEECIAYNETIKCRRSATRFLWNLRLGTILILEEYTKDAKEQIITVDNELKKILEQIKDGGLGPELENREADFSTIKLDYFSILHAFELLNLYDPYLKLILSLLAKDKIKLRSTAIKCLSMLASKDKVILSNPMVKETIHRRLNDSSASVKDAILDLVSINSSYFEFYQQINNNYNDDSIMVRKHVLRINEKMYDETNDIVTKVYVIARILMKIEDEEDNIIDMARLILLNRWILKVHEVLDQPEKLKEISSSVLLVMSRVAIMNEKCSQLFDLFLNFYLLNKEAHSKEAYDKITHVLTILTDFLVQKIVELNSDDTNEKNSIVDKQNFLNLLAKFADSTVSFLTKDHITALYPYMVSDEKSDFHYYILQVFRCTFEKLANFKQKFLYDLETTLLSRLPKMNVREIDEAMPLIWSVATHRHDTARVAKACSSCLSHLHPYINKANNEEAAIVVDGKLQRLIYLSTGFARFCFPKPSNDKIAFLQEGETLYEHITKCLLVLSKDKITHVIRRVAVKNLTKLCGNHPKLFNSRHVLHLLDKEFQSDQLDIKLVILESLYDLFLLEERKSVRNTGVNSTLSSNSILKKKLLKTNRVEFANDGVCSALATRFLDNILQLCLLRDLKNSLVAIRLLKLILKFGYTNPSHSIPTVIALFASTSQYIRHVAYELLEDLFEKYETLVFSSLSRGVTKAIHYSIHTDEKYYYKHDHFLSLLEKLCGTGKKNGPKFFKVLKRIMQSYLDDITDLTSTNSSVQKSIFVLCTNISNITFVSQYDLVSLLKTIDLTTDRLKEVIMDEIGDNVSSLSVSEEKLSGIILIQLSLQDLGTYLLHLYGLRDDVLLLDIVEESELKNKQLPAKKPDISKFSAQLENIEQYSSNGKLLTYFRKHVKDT
substance,measurement,value
"MAU2 chromatid cohesion factor homolog, P40090",listed as a hit,yes
